High-throughput results from PubChem BioAssay.
CYP2C19 activ – human CYP2C19 activators, primary screen, biochemical, luminescence | 96,000 tested, under 10 active | AID 1025, 2008 | recombinant CYP2C19, luciferin-H EGE luminescence; active compounds read high; 0 = fully inhibited enzyme, 1 = untreated enzyme | activation factor at 5 µM | Cytochrome P450 2C19 (Homo sapiens), P33261;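 active = activation factor of at least 2 at 5 µM in the primary screen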
PostGolgi yeast – phenotypic screen on post-Golgi transport, primary screen. inhibition, % at 10 µM. post-Golgi transport phenotypic cell assay. AID 739, 2007. 0.9% of 98,000 active;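 also: yeast cells grown in 1536-well plates; yeast grown about 18 h at 30C before absorbance read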
CYP2C9 inh – blockers of cytochrome P450 2C9 activity – biochemical, luminescence, ADME assay, primary screen; CYP2C9 Supersomes, luciferin-H conversion; inhibition, % at 5 µM; 20% of 96,000 active;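 active = blocking of liver enzyme CYP2C9 beyond about 50% at 5 µM, limit read from the data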
Target sequence (P11712 whole entry, looked up): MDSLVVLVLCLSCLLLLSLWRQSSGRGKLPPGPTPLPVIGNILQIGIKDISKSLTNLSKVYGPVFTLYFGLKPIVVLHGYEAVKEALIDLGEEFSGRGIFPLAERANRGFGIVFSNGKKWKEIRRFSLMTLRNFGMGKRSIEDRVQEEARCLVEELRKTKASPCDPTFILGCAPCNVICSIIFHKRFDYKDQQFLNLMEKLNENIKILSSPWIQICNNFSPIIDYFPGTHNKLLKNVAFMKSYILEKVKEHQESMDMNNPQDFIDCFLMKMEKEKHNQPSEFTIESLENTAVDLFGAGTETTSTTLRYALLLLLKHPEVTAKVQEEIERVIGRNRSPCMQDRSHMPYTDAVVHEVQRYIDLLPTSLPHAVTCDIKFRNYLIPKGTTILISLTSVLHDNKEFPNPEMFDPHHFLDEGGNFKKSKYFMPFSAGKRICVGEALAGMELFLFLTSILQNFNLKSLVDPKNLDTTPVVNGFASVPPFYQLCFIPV
PostGolgi ctrl – growth inhibition of yeast control strain, primary screen, counter-screen for post-Golgi transport modulator project; efflux-deficient yeast background strain, growth absorbance A615, 16 h; 5% of 98,000 active; inhibition, % at 10 µM; AID 738, 2007
CYP2C9 act – human CYP2C9 activators, primary screen, biochemical, luminescence. Cytochrome P450 2C9 (Homo sapiens), P11712. recombinant CYP2C9, luciferin-H conversion; active compounds read high; factor 1 = untreated enzyme, 0 = blocked. activation factor at 5 µM. 1.4% of 96,000 active;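 active = activation factor of 2 or more for CYP2C9 at a 5 µM dose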
CYP2C19 inhib – blockers of cytochrome P450 2C19 activity – biochemical, luminescence, ADME assay, primary screen; inhibition, % at 5 µM; 21% of 96,000 active; CYP2C19 Supersomes, luciferin-H EGE luminescence, 30 min; P33261;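 active = CYP2C19 inhibition above a set limit at 5 µM in the primary screen, cut at about 50% in these data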
Large screens that a line does not name were inactive. Hits are enriched below; roughly 32% of the tested compounds scored in any of these assays. Rule as the data show it, unless noted: active = inhibition above about 30%; inactive = the rest.

O=C(CSc1nc(-c2ccco2)cc(C(F)(F)F)n1)NC1CCCC1	CYP2C9 inh 94, CYP2C19 inhib 82
CCn1c(SCC(=O)Nc2nc(C)cs2)nnc1-c1cccnc1	none
O=C(OCc1ccc(Cl)c(Cl)c1)c1ccccn1	CYP2C9 inh 53, CYP2C19 inhib 96
COc1cccc(-n2nnnc2SCC(=O)NCc2ccc3c(c2)OCO3)c1	CYP2C9 inh 60, CYP2C19 inhib 88
CC(=O)Nc1ccc(NC(=O)CC2Nc3cccc4cccc(c34)NC2=O)cc1 (stereo unspecified)	CYP2C9 inh 63
CC(=O)c1ccc(NC(=O)CSCC(=O)Nc2ccc3ccccc3c2)cc1	CYP2C9 inh 54.7
CCCCOC(=O)NC1CCS(=O)(=O)C1 (stereo unspecified)	none
COC(=O)c1cccc(NC(=O)CN(c2ccc3c(c2)OCO3)S(C)(=O)=O)c1C	CYP2C9 inh 70.8, CYP2C19 inhib 90.1
CCCCCCCCOC(=O)C(NC(=O)CCC(=O)Nc1ccc(S(N)(=O)=O)cc1)C(O)c1ccccc1 (stereo unspecified)	CYP2C9 inh 62, CYP2C19 inhib 54
COC(=O)NC1CSCC1OC(=O)c1ccc(Br)cc1 (stereo unspecified)	none (no result: CYP2C19 activ, CYP2C9 inh, CYP2C9 act, CYP2C19 inhib)
CC1CC(N(C(=O)c2ccco2)c2ccccc2)c2ccccc2N1 (stereo unspecified)	CYP2C9 inh 96, CYP2C19 inhib 84
CN1C(=O)C(O)(C2COC(C)(C)CC2=O)c2ccccc21 (stereo unspecified)	none
COc1ccc(CCNc2nc(-c3sc(N)nc3C)cs2)cc1OC	none
CCNC(=O)CN(CCc1ccccc1)S(=O)(=O)c1ccc(OC)cc1	CYP2C9 inh 87.7, CYP2C19 inhib 96.3
Cc1cc(C)cc(NS(=O)(=O)c2ccc3c(c2)c(=O)n(C)c(=O)n3C)c1	none
COc1cc(-c2cc(C(F)(F)F)n3ncc(C(=O)O)c3n2)cc(OC)c1OC	none
CCOc1ccc(-c2[nH]nc3c2C(c2ccc(O)cc2)C(C#N)=C(N)O3)cc1 (stereo unspecified)	none
CCN(CC)C(=O)CSCC(=O)Nc1ccccc1	CYP2C19 inhib 57.3
CC(c1ccco1)N(C(=O)C12CC3(C)CC(C)(CC(C)(C3)C1)C2)c1ccccn1 (stereo unspecified)	none
CC(C)c1ccc(N(CC(=O)Nc2ccc(S(=O)(=O)N3CCOCC3)cc2)S(C)(=O)=O)cc1	CYP2C9 inh 90.1, CYP2C19 inhib 72.8
COc1ccc(-c2ccc(=O)n(CC(=O)Nc3ccc(C(=O)NC4CC4)cc3)n2)cc1OC	none
Cc1ccc(-n2ncc(C#N)c2/N=C/N(C)C)cc1	PostGolgi ctrl 33
CCOC(=O)c1ccc(S(=O)(=O)N2CCN(CC(=O)NC(=O)NC(C)(C)C)CC2)cc1	CYP2C9 inh 72.4
Cc1nn(Cc2ccc(C(=O)Nc3nc4c(C)cccc4s3)o2)c(C)c1Br	PostGolgi yeast 32, PostGolgi ctrl 35
CCc1nnc(NC(=O)C2Cc3ccccc3C(=O)O2)s1 (stereo unspecified)	none
Nc1nc(NCc2ccccc2)nc(-c2ccccc2)n1	CYP2C9 inh 78, CYP2C19 inhib 80
COc1ccc(Nc2c3c(c(C#N)c4nc5ccccc5n24)CCC3)cc1	none
Cc1ccc(C(C(=O)NC2CCCC2)N2CCc3ccccc32)cc1 (stereo unspecified)	none
O=C(COC(=O)c1ccc(S(=O)(=O)NCc2ccco2)cc1)NCC1CCCCC1	CYP2C9 inh 58
c1ccc(OCc2nn3c(-c4cccnc4)nnc3s2)cc1	none (no result: PostGolgi yeast, PostGolgi ctrl)
O=C(COc1ccc(Cl)cc1Cl)NCCCn1ccnc1	CYP2C9 inh 97, CYP2C19 inhib 100
CCOc1ccc(CN(C(=O)c2oc3cc(C)ccc3c2C)C2CCS(=O)(=O)C2)cc1 (stereo unspecified)	CYP2C9 inh 87, PostGolgi ctrl 35, CYP2C19 inhib 73
O=C(CCNC(=O)c1ccc(Br)o1)NCc1ccccn1	none (no result: CYP2C19 activ, CYP2C9 inh, CYP2C9 act, CYP2C19 inhib)
Cc1ccc(NC(=O)C2CC(=O)N(c3ccc4c5c(cccc35)CC4)C2)cc1 (stereo unspecified)	CYP2C9 inh 56, PostGolgi ctrl 31
COc1ccc(-c2csc(N3CCC(C(N)=O)(N4CCCCC4)CC3)n2)cc1	none
COc1ccc(NC(=O)/C(Cl)=C(/Cl)S(=O)(=O)Cc2ccccc2)cn1	PostGolgi ctrl 78.4
COc1ccc(Cn2nnnc2C(C(C)C)N(Cc2ccco2)Cc2cccs2)cc1 (stereo unspecified)	CYP2C9 inh 66.0, CYP2C19 inhib 56.4
CCOC(=O)N1CCN(C(=O)CN(c2cc(C(F)(F)F)ccc2Cl)S(C)(=O)=O)CC1	CYP2C19 inhib 54
Cc1nn(C(C)C(=O)NCc2ccccc2)c(C)c1[N+](=O)[O-] (stereo unspecified)	none
Cc1ccc(N(C(C)C(=O)O)S(=O)(=O)c2c(C)n[nH]c2C)cc1 (stereo unspecified)	none
CC1(O)CC(=O)N(c2ccccc2)O1 (stereo unspecified)	none
COc1ccc(N(C)S(=O)(=O)c2ccc3c(c2)CCC(=O)N3)cc1	none
O=C(c1ccc(OCC2CCCO2)cc1)N1CCN(c2ccccc2)CC1 (stereo unspecified)	none
CCn1c(-c2c[nH]c3ccccc23)n[nH]c1=S	PostGolgi yeast 39.8, CYP2C9 inh 54.1
COCCNC(=O)c1onc(CSc2cc(C)cc(C)c2)c1C(=O)O	none
O=C(NC(Cc1ccccc1)C(=O)NCc1ccccn1)c1ccco1 (stereo unspecified)	none
COC(=O)c1cc(OC)c(OC)cc1NC(=O)CN1CCCCC1	none
Cc1ccc(-c2nnc(SCC(=O)N3CCCC3)o2)cc1	none
CCOC(=O)/C(=C\c1ccccc1)C(=O)c1cc(C(C)=O)c(Nc2ccccc2)s1	CYP2C9 inh 98, PostGolgi ctrl 60, CYP2C19 inhib 92
COC(=O)c1cn(CCOc2ccccc2)c2ccccc12	CYP2C9 inh 97, CYP2C19 inhib 96
Cc1cccc(NC(=O)c2ccccc2C(=O)O)c1	none
Cc1ccc(-c2nc(-c3cccnc3)no2)cc1	CYP2C19 inhib 76
CCN1CNC(=S)N(c2cccc(C)c2C)C1	none
C=CCOC(=O)C1=C(C)NC(=O)NC1c1ccc(OC(=O)c2ccco2)c(OC)c1 (stereo unspecified)	none
Cc1c(NC2=C(Cl)C(=O)N(c3ccccc3)C2=O)c(=O)n(-c2ccccc2)n1C	PostGolgi ctrl 31
COc1ccccc1N1CCN(C(=O)c2sc3nc(-c4ccc(F)cc4)cn3c2C)CC1	CYP2C9 inh 50.4, PostGolgi ctrl 45.3
COc1ccc(CCNC(=O)c2ccc3nc(-c4ccco4)c(-c4ccco4)nc3c2)cc1OC	none
c1ccc(COc2cccc(CN3CCN(c4ccccn4)CC3)c2)cc1	CYP2C9 inh 70
CN(C)CCCOC(=O)Cc1ccc(Cl)cc1	CYP2C19 inhib 69
O=C(N1CCOCC1)N1CCCC(c2nc(-c3cccs3)no2)C1 (stereo unspecified)	none
COCCCN1C(=O)C(=O)/C(=C(/O)c2ccc(OC)cc2)C1c1cccc(OC)c1 (stereo unspecified)	PostGolgi ctrl 34.6
COCCCNc1nc(SCc2ccccc2)nc2sc3c(c12)CCC3	CYP2C9 inh 61
COc1ccc(OC)c(/C=C/C(=O)c2ccc(Cl)cc2)c1	none
Cc1cc(N2CCN(c3ccc(F)cc3)CC2)nc2cc(O)ccc12	CYP2C9 act 3.2
